Reference: publication PMC4336329 (PLoS ONE, 2015)
About 14,000 (4.5%) of roughly 310,000 compounds showed an effect of 50% or more. Effects have a minus sign here. Many of the other results were omitted from the sample, so strong results are more common in it than they were.

molecular target: human ether-à-go-go-related gene (hERG) potassium channel (human, UniProt Q12809); test: primary screen, population patch clamp on CHO cells stably expressing hERG; higher = less effect of the substance
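Also: peak tail current of the secondary pulse compared with the same well before compound.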

human ether-à-go-go-related gene (hERG) potassium channel, sequence (Q12809 whole entry, looked up): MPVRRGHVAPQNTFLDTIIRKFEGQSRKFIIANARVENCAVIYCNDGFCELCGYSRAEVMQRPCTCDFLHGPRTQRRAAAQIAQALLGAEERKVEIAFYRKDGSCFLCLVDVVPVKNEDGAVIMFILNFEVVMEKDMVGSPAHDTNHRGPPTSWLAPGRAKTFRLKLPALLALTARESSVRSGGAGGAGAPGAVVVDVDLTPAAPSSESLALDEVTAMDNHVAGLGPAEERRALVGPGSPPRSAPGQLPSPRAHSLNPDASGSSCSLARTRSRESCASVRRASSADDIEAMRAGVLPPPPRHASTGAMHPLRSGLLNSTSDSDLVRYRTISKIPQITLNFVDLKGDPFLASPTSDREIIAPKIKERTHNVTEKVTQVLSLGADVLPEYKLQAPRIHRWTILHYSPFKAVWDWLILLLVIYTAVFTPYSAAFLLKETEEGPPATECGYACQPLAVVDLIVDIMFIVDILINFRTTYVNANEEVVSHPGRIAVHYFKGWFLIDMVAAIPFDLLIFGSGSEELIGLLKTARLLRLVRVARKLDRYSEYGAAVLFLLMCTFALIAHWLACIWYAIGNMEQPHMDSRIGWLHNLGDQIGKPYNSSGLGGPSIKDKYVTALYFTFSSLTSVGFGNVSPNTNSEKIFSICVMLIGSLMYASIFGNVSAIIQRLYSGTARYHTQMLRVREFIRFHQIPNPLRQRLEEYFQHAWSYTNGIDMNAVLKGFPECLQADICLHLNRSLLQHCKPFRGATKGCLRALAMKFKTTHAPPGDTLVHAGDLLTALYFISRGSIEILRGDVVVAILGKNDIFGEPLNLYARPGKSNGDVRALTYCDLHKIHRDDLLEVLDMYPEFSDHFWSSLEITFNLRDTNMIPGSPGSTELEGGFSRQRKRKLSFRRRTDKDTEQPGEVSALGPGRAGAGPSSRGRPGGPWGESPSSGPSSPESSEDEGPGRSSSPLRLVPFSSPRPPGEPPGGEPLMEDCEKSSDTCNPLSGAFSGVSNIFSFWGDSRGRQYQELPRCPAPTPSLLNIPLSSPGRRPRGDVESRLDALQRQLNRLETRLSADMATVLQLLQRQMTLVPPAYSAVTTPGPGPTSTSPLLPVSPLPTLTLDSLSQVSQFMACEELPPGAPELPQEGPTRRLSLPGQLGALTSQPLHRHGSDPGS

| SMILES | hERG current change (%, negative = inhibition) at 10uM [%] |
| --- | --- |
| Cc1ccc(S(=O)(=O)N2CCCC2C(=O)Nc2cc(C)on2)cc1 (stereo not drawn) | -1.05 |
| COc1ccc(Cn2c(C)nc([N+](=O)[O-])c2SCC(=O)O)cc1[N+](=O)[O-] | 16.5 |
| [N-]=[N+]=NC(c1ccccc1)c1nc2ccccc2[nH]c1=O (stereo not drawn) | -7.74 |
| O=C(C1CCCN(c2ncnc3c2nc2n3CCCCC2)C1)N1CCN(c2ccc(F)cc2)CC1 (stereo not drawn) | -66.8 |
| COc1cccc(C(=O)NCCN2CCN(c3ccc(Cl)cc3)CC2)c1 | -49.8 |
| O=C(NCCN1CCOCC1)c1ccc(CS(=O)(=O)c2ccc(Br)cc2)o1 | -2.9 |
| COc1cc2c(cc1Cl)/C(=C\CCN(C)C)c1ccccc1S2.O=S(=O)(O)O | -35.4 |
| Cc1cc(=O)oc2cc(OCC(=O)N3CCN(c4ccccc4)CC3)ccc12 | -36.6 |
| COc1cc(/C=N\NC(=O)CNC(=O)C(c2ccccc2)c2ccccc2)ccc1O | -25.7 |
| Cc1cc(NC(=O)C(C)SCC(=O)N(C)CC(=O)Nc2ccc(F)cc2)no1 (stereo not drawn) | 7.59 |
| CN1C(C(=O)NCCc2cccs2)CC2Cn3c(nc4cc5ccccc5cc43)C21 (stereo not drawn) | -65.9 |
| Brc1ccc(-c2csc(N/N=C/c3cccnc3)n2)cc1 | 19.6 |
| CCOC(=O)C(=O)Nc1nnc(CCc2ccccc2)s1 | 6.37 |
| CCOc1ccc(CN(C(=O)c2oc3cc(C)ccc3c2C)C2CCS(=O)(=O)C2)cc1 (stereo not drawn) | -10 |
| CCCNC(=O)Cn1c(=O)oc2cc(S(=O)(=O)N3CCCC3)ccc21 | 11.9 |
| CC1(C)Cc2cccc(OCC(=O)N3CCN(S(=O)(=O)c4ccccc4F)CC3)c2O1 | -14.6 |
| COc1ccc(Cl)cc1NC(=O)CN(C)C(=O)CCCNC(=O)c1ccc(Cl)cc1 | -55.4 |
| COCCn1nnnc1C(c1ccccc1OC)N1CCN(C(=O)c2ccco2)CC1 (stereo not drawn) | -16.1 |
| COc1ccc(C2SCCN2C(=O)c2ccc([N+](=O)[O-])cc2)cc1 (stereo not drawn) | -70 |
| O=C(OCC(=O)N1CCCCCC1)c1ccc([N+](=O)[O-])cc1Cl | 8.47 |
| COc1ccc(NC(=O)[C@@H]2CCCN2C(=O)[C@@H]2Cc3ccccc3CN2C(=O)OC(C)(C)C)cc1 | 14.8 |
| CCOc1ccc(NC(=O)CN(C)C(=O)/C=C/c2ccco2)cc1OCC | -61.2 |

| SMILES | hERG current change (%, negative = inhibition) at 10uM [%] |
| --- | --- |
| O=C(c1ccc(Br)cc1)N1CCCc2ccccc21 | -6.19 |
| CC1=NN(C(N)=S)C(=O)C1N=Nc1c(Br)cc(Br)cc1Br (stereo not drawn) | -8.08 |
| O=C(c1ccc(Cl)cc1Cl)N1CCC(C(=O)N2CCOCC2)CC1 | 9.99 |
| Cc1cc(N2CCN(C(=O)c3cccs3)CC2)c(F)cc1[N+](=O)[O-] | -67 |
| CC1CN(C(=O)COC(=O)c2c(Cl)cccc2Cl)CC(C)O1 (stereo not drawn) | 6.73 |
| COc1cc(C(CCN2CCCC2)c2c(OC)cc(OC)c3c(C)cc(=O)oc23)cc(OC)c1OC (stereo not drawn) | -75.5 |
| O=C(CN(c1cccc(Cl)c1)S(=O)(=O)c1ccc(Cl)cc1)NCc1ccccn1 | -53.1 |
| COc1ccc(C2=CSC3=NCCN23)cc1Cl | -2.92 |
| Cc1c(NS(=O)(=O)c2cccc(C(=O)NCc3ccncc3)c2)c(=O)n(-c2ccccc2)n1C | 6.38 |
| CCOC(=O)C1CSC(CC(=O)Nc2ccc(Cl)cc2)C(=O)N1 (stereo not drawn) | -14.9 |
| CN(C)c1ccc(-n2cccc2/C=C/[N+](=O)[O-])cc1 | 20.2 |
| CCOc1ccccc1CNC(=O)Cn1ccc2cc(S(=O)(=O)N3CCCCCC3)ccc21 | 10.4 |
| CCOC(=O)C1(CCOC)CCN(Cc2ccccc2-c2ccco2)CC1 | -22.4 |
| CN1CCN(CCCNCc2cn(CCC#N)c3ccccc23)CC1.O=C(O)C(=O)O | 9.43 |
| O=C1COc2ccc(C(=O)CSc3ccccc3C(=O)O)cc2N1 | 12.1 |
| O=C(c1cccs1)N1CCN(c2ccc(Cl)cc2)CC1 | -13.4 |
| COc1ccc(C2=NOC(Cn3nc(C(=O)NCc4ccc(OC(F)(F)F)cc4)cc3-c3ccccc3)C2)cc1 (stereo not drawn) | -3.95 |
| CCOc1ccc(OCC)c(NC(=O)CN2CCN(c3ccc(C)cc3C)CC2)c1.Cl | -0.937 |
| COc1ccccc1CNC(=O)c1cccc(S(=O)(=O)N(C)c2ccccc2)c1 | -23.5 |
| O=C(C[n+]1ccccc1)N1c2ccccc2Sc2ccccc21.[Cl-] | 20.7 |
| C=CCOc1ccc(/C=N/NC(=O)C(=O)N2CCCCCC2)cc1OC | 16.5 |
| Cc1cc(C)n(CC(=O)N2CCCC(N3CCN(c4ccccc4C)CC3)C2)n1 (stereo not drawn) | -14 |

| SMILES | hERG current change (%, negative = inhibition) at 10uM [%] |
| --- | --- |
| COc1ccc(N2CCN(c3ccc4nnc(CCC(=O)Nc5ccc(C)cc5)n4n3)CC2)cc1 | -70.1 |
| CCOC(=O)Cc1csc(NC(=O)Cc2ccc([N+](=O)[O-])cc2)n1 | -64.9 |
| COc1cc(C(=O)N(C)CCOc2ccc(C)cc2)ccc1OC1CCN(C(C)=O)CC1 | 8.41 |
| COc1ccc(O)c(/C=N/NC(=O)c2ccc(OCc3cccc(Br)c3)cc2)c1 | 9.95 |
| COC(=O)c1ccccc1NC(=S)N(Cc1ccc2c(c1)OCO2)Cc1cc2cc(C)ccc2[nH]c1=O | 0.949 |
| CCCCCCCNC(=O)C1(CC2CC(c3cccc(Br)c3)=NO2)CCN(C(=O)c2cc(OCC)c(OCC)c(OCC)c2)CC1 (stereo not drawn) | 4.79 |
| CCOC(=O)N1CCN(C(=O)CSc2nnc(COc3ccccc3)o2)CC1 | -11 |
| O=C(CNC(=O)Cc1ccccc1)N=Nc1c(O)[nH]c2ccc(Br)cc12 | 24.7 |
| C#CCNC(=O)C1CCN(c2cc(C)nc(-c3ccccc3)n2)CC1 | -40.7 |
| O=C(NCCCN1CCOCC1)c1ccc(Br)cc1 | -13.7 |
| CCOc1ccc2oc(C(=O)NC3CCN(Cc4ccccc4)CC3)c(C)c2c1.Cl | -15.1 |
| CCOCCn1c(CN2CCCC(C)C2)nc2c1c(=O)n(C)c(=O)n2C (stereo not drawn) | 11.7 |
| O=C(OCC(=O)N1CCc2ccccc2C1)c1ccc(N2CCOCC2)c([N+](=O)[O-])c1 | -51 |
| COc1ccccc1Nc1c2ccccc2nc2ccccc12 | -71 |
| COc1ccc(NC(=O)c2ccc(-c3csc(C)n3)cc2)cc1 | 18.5 |
| COc1cc(NC(=O)Cn2nc(C(F)(F)F)c(Br)c2C)cc([N+](=O)[O-])c1 | 27.7 |
| Cc1ccc(N(CCC#N)C(=O)CSc2nnc3ccccn23)cc1 | -8.44 |
| O=C(CCc1ccccc1)Nc1ccccc1C(=O)NCc1ccco1 | 0.64 |
| O=C(CN1CCN(Cc2ccc3c(c2)OCO3)CC1)c1c[nH]c2ccccc12 | -63.5 |
| Cn1cc(Br)c(C(=O)NNC(=O)Cc2ccc(Cl)cc2)n1 | 3.6 |
| Cc1ccc(CN2CCSc3ccc(C(=O)N4CCC5(CC4)OCCO5)cc32)cc1 | -49.1 |
| CC(=O)c1ccc(NC(=O)COc2ccccc2C(=O)Nc2ccccc2)cc1 | 9.66 |

| SMILES | hERG current change (%, negative = inhibition) at 10uM [%] |
| --- | --- |
| CCC(C)(C)n1nnnc1C(c1cc2ccc(OC)cc2[nH]c1=O)N1CCN(C2CCCCC2)CC1 (stereo not drawn) | -59.6 |
| Cc1ccc(S(=O)(=O)N2CCC(Oc3ccc(-n4cnnn4)cc3)CC2)cc1 | 0.934 |
| Cc1ccc(-n2c(SCC(=O)O)nc3c(sc(=S)n3-c3ccc(C)c(C)c3)c2=O)cc1 | 14 |
| CCOc1cc(C#N)ccc1OCC(=O)N1CCc2ccccc2C1 | -40.7 |
| Cc1cccc(-n2c(C)cc(C(=S)N3CCOCC3)c2C)c1C | -7.9 |
| COc1cccc(-n2c(-c3ccco3)nc3nc4ccccc4nc32)c1 | 18.4 |
| O=S(=O)(c1ccc(-c2csc(=Nc3ccccc3)n2CCCN2CCOCC2)cc1)N1CCOCC1 | -40.9 |
| Cc1ccc(OCCNC(=O)CNC(=O)c2ccccc2Cl)cc1 | -3.58 |
| CCN1CCN(C(=O)C2CCN(Cc3nc(-c4cccc(Cl)c4)oc3C)CC2)CC1 | -42.9 |
| O=C(O)c1ccc(-c2sc(Nc3ccccc3)n[n+]2-c2ccc(F)cc2)cc1.[Cl-] | 2.83 |
| Cc1ccc(-n2c(-c3ccc(Br)cc3)c[n+]3c2CCc2ccc4cccnc4c2-3)cc1.[Br-] | -74.2 |
| O=C(NC1CCCCC1)C(c1ccc2ncccc2c1)N(Cc1ccc(F)cc1)C(=O)c1cccs1 (stereo not drawn) | -22 |
| Cc1ccc(C(=O)N/C(=C\c2cccs2)C(=O)NCc2cccnc2)cc1 | -58 |
| COC(=O)c1ccccc1NC(=O)CN1CCN(C(=O)c2ccco2)CC1 | -51.6 |
| O=C(Nc1cc(Sc2ccccn2)cc([N+](=O)[O-])c1)c1ccc(Cl)cc1 | 11.6 |
| Cc1cccc(-n2nc([N+](=O)[O-])c(=NC3CCN(Cc4ccccc4)CC3)n2O)c1 | -66.8 |
| COc1ccc(C(=O)COC(=O)CCn2nnc(-c3cccs3)n2)cc1 | 10.6 |
| Cn1c(CCc2ccccc2)nnc1SCC(N)=O | 15.3 |
| COc1cccc(-c2nc3ccc(O)cc3c(=O)o2)c1 | 1.21 |
| COc1cccc(NC(=O)CCc2nc(-c3ccccc3F)no2)c1 | -0.885 |
| Cc1ccc(-n2c(C)cc(/C=N/Nc3ccc([N+](=O)[O-])cn3)c2C)cc1 | -4.67 |
